A549 viability: kills or reduces viability of A549 cells in Nrf2 counter-screen | A549 ARE-Fluc cells, CellTiter-Fluor viability, 18-24 h | Potency, µM (top dose mostly 46 µM), usual class: inhibitors | hit rate 0.16% among 390,000 | AID 504648
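Cytotoxicity counterscreen: CellTiter-Fluor fluorescence was measured in A549 ARE_Fluc cells after 18-24 h of compound exposure in a concentration series. The subsequent BugLite luminescent read reports ARE-luciferase activity.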
ATXN viability: viability counter-screen for ATXN expression inhibitors; S2 cells (HEK-293 line with an ATXN2-luciferase reporter) viability, CellTiter-Fluor protease fluorescence, 24 h; Potency, µM (highest dose often 56.7 µM), actives largely listed as cytotoxic; hit rate 0.49% among 400,000; AID 651635; also: nearly all actives have a fitted effect of over 40% in size
ATXN2 expr inh: reduces ATXN2 reporter expression in HEK-293 cells | HEK-293 ATXN2-luciferase reporter, luminescence, 24 h | Potency, µM (series often up to 57 µM), usual class: inhibitors | hit rate 0.72% among 360,000 | AID 1745845; also: nearly all actives have a fitted effect of over 55% in size
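ATXN2-luciferase reporter cells (luciferase flanked by upstream and downstream ATXN2 gene portions) were treated 24 h at 37 °C with compounds at up to 57 uM. SteadyGlo luminescence gave expression; GF-AFC fluorescence gave viability.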
Nrf2 inh: Nrf2 pathway inhibition; hit rate 2.1% among 360,000; A549 ARE-Fluc reporter, luciferase luminescence, 18-24 h; Potency, µM (series often up to 46 µM), hits mostly inhibitors; also: nearly all actives have a fitted effect of over 60% in size
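Quantitative HTS in A549 cells stably bearing an antioxidant response element-firefly luciferase construct. Inhibition of Nrf2-driven transcription was scored by luminescence after 18-24 h of compound exposure at 37 °C.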
Nrf2 activator: Nrf2 pathway activation; AREc32 ARE-luciferase reporter (MCF7-derived line), luminescence, 24 h; hit rate 0.31% among 410,000; Potency, µM (titrated, usually from 46.1 µM), hits mostly activators; AID 624171; also: nearly all actives have a fitted effect of over 65% in size
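For detection, Steady-Glo was added and plates sat 30 min at RT; before that, AREc32_Fluc cells grown overnight in OPTI-MEM/5% FBS had been treated with 23 nL compound for 24 hr at 37 deg C.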
A number is an active result; n = inactive; u = inconclusive; x = no result shown; [ ] = another dose, or the depositor's remark. Sampled rows, rich in hits. Any-hit rate of the full collection: about 2.9%. Calls follow the shape of the dose curve; as a rule, active = well fitted curve in the direction sought with a large enough effect; inconclusive = small, poorly fitted or top-dose-only effect, or another doubt; inactive = no such curve, though single readings can be large; an effect the other way counts as inactive or inconclusive.

SMILES | A549 viability | ATXN viability | ATXN2 expr inh | Nrf2 inh | Nrf2 activator
CCCCOc1ccc(C(=O)NCC(=O)N2CC(C)CC(C)C2)cc1 (stereo unspecified) | n | n | n | n | n
O=C(Nc1nc2ccc(F)cc2s1)c1ccc([N+](=O)[O-])o1 | x | u | x | x | 3.2µM
O=Cc1ccc(B(O)O)cc1 | n | x | x | u | x
COc1ccc(/C=C(/C(=O)c2cccs2)N2C=CC=CC2=C(C#N)C#N)cc1 | n | u | x | n | u
CCN(CC)C(=O)COc1ccc2c(-c3ccccc3)cc(=O)oc2c1 | n | n | n | n | n[9.22 µM]
COC(=O)c1[nH]c2cccc(Cl)c2c1NC(=O)CN1CCN(CCO)CC1 | n | u | n | n | n
CC1CCCCC12NC(=O)N(CC(=O)NCC(=O)Nc1ccc(F)c(F)c1F)C2=O (stereo unspecified) | n | n | x | n | n
CC(=O)Oc1c(Cl)c(N2CCOCC2)c(OC(C)=O)c2ccccc12 | n | n | n | u | 16µM
CCN(Cc1ccccc1)S(=O)(=O)c1ccc(C(=O)Nc2nnc(C)o2)cc1 | n | n | n | 13µM | n
Cc1ccc(C(=O)Nc2ccc(N3CCOCC3)c3nonc23)cc1[N+](=O)[O-] | u | u | n | n | n
Clc1ccc2c(NCc3ccccn3)ncnc2c1 | n | u | n | x | 6.31µM
COc1cc(OC)cc(C(=O)Nc2ccc(NC(=O)c3ccco3)c(Cl)c2)c1 | u | n | u | 26µM | n
COc1ccc(C2CC(c3ccccc3)=NN2C(=O)c2cccs2)cc1 (stereo unspecified) | u | n | n | u | n
CCc1ccccc1N1CC(c2nc3ccccc3n2CCC2CCCCC2)CC1=O (stereo unspecified) | u | 28µM | u | u | n
CCCCC(=O)NC(c1ccc(N(C)C)cc1)c1ccc2cccnc2c1O (stereo unspecified) | n | u | u | u | n
Cc1ccc(Oc2nc3c(c(=O)n(Cc4ccccc4)c(=O)n3C)n2C)cc1C | n | n | n | 18µM | n
C[C@@H](C[C@@H](O)[C@H](O)C(C)(C)O)[C@@H]1CC[C@]2(C)C3=CC[C@H]4C(C)(C)C(=O)CC[C@]4(C)[C@H]3CC[C@@]12C | u | x | u | u | n
Cn1c(NC(=O)/C=C/c2ccccc2)cc(=O)n(C)c1=O | n | n | n | u | 7.1µM
Cc1ccccc1N1CC(c2nc3ccccc3n2CCC2CCCCC2)CC1=O (stereo unspecified) | n | x | u | 23µM | n
CCOC(=O)c1cnc2ccc(OC)cc2c1Nc1ccc(OCc2ccccc2Cl)cc1 | n | u | n | u | n
CCc1nc2ccc(C(=O)N(C)CC(=O)Nc3ccccc3C(F)(F)F)cc2nc1CC | n | n | n | n | n
CCc1cc(C(=O)NC2CCCN(Cc3ccccc3F)C2)n(C)n1 (stereo unspecified) | n | n | n | 13µM | n
Cc1ccc(CN2CC(C(=O)Nc3ncc(C)s3)CC2=O)cc1 (stereo unspecified) | n | n | 16µM | n | n
CC(C)Cn1c(SCC(=O)NC(=O)NC2CCCC2)nc2ccccc21 | u | n | n | 18.4µM | n
O=C(COC(=O)Cc1ccc(F)cc1)NC1CCS(=O)(=O)C1 (stereo unspecified) | n | n | n | n | n
CN(c1ccccc1)S(=O)(=O)c1ccc(Cl)c(C(=O)Nc2ccc(N3CCOCC3)cc2)c1 | n | n | n | n | n
O=C1C=CC(O)(c2cc(=O)c3c(O)cc(O)cc3o2)C=C1 | u | 13µM | 7.9µM | u | n
COc1ccc(CCN2C(=O)NC(NC(C)=O)(C(F)(F)F)C2=O)cc1OC (stereo unspecified) | n | n | n | n | n
CC1CN(S(=O)(=O)c2cccc(C(=O)Nc3ccccc3N3CCCCC3)c2)CC(C)O1 (stereo unspecified) | u | n | n | 16.4µM | n
Cc1cc(=O)n2cc(-c3ccccc3)nc2[nH]1 | n | x | x | n | n
